The campaign covered roughly 5,500 compounds. About 2,000 (36%) were called active. Not shown: some 18% with an inconclusive outcome. Rule as the data show it: active = normalized growth mostly below about 0.91 (no sharp cut-off); inconclusive = no clear call, values can overlap the other calls; inactive = mostly above about 0.92. Some of the results follow.
Assay: chemical genetic growth profiling, strain panel (AID 1159580);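 also: tested at 20 µM; growth read once vehicle control cultures reached saturation at 30 °C; 1 = growth at the plate median or of vehicle wells; lower values mean less growth of the strain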
Conditions: S. cerevisiae deletion strains, growth OD

Measured: normalized growth

NC(COCc1ccccc1)C(=O)O (stereo not drawn)
inactive: locus YHR030C, strain SLT2, hits give low values 1.01 | locus YHR079C, strain IRE1, hits give low values 1 | locus YJL095W, strain BCK1, hits give low values 0.995 | locus YJR066W, strain TOR1, hits give low values 0.891 | locus YLR113W, strain HOG1, hits give low values 1.01 | locus YNL183C, strain NPR1, hits give low values 0.904 | locus YOR231W, strain MKK1, hits give low values 1.01 | locus YPL256C, strain CLN2, hits give low values 0.999
